Shown are actives, neighbours in structure and some others; about 0.9% of the full set was active somewhere.
B2AR arrestin = agonists driving beta-arrestin recruitment to human beta2-adrenergic receptor; P07550; Potency, µM (highest dose often 46.1 µM), inactives show at the top dose activation, most hits filed as activators; beta-arrestin recruitment to beta2AR, cell-based reporter; 330,000 tested, 0.02% active;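 also: potency is read from the fitted curve at half-maximal effect; 0% = DMSO controls and full agonism = EC100 isoproterenol or metaproterenol; nearly all actives have a fitted effect of over 65% in size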
Six1-Eya2 inh = inhibitors of human Six1/Eya2 interaction; Q15475+O00167; AlphaScreen GST-Six1/His-Eya2 binding, biochemical; hits give low values; activity change, % (concentration not given with the values); 360,000 tested, 0.56% active; AID 651725; in the data active = activity change below about -65%; inconclusive = mostly about -30% to -63%
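Compounds are tested against tagged Six1 and Eya2 proteins bridged by glutathione donor and nickel acceptor beads; after a one-hour incubation at 37 °C without light, AlphaScreen emission is recorded.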
L3MBTL1 inh = L3MBTL1 (human) inhibition; Q9Y468; AlphaScreen L3MBTL1–H3K9me1 peptide binding; Potency, µM (series often up to 57.1 µM), for inactives: at the highest dose activity, negative = inhibition, hits mostly inhibitors; 230,000 tested, 0.66% active; also: potency is read from the fitted curve at half-maximal effect; nearly all actives have a fitted effect of over 60% in size
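Displacement of a biotinylated histone H3(1-15) peptide monomethylated at Lys9 (75 nM) from L3MBTL1 (50 nM) was measured by AlphaScreen after a 30 min room-temperature compound incubation; cefsulodin titration served as intraplate control.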
CtBP-E1A blk = blocks the CtBP interaction with E1A; AlphaScreen GST-E1A/His-CtBP binding, 1536-well; hits give low values; activity change, % (test concentration not listed); 340,000 tested, 0.49% active; in the data active = activity change below about -65%; inconclusive = mostly about -30% to -63%
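In 5 uL wells, 23 nL compound meets equimolar GST-E1A and His-CtBP (5X stock 125 nM each) for 2 h, 37 °C. Beads (5X, 50 ug/mL) then 1 h, 37 °C, dark.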
Eya2 inh = blocks the phosphatase activity of human Eya2 | Potency, µM (doses to about 76.9 µM), without a hit: at the top dose activity, negative = inhibition, hits mostly inhibitors | recombinant Eya2, OMFP fluorescence dephosphorylation (OMFP is methylfluorescein phosphate) | O00167 | AID 488837 | 330,000 tested, 0.006% active; also: potency is read from the fitted curve at half-maximal effect
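Eya2 (0.2 uM) preincubated 10 min at ambient with compound, then OMFP substrate added at 50 uM; 10 min reaction in 50 mM HEPES pH 7.5, 50 mM NaCl, 5 uM MgCl2, 0.05% BSA, 1 mM DTT. Fluorescence read at Ex 485/Em 525 nm.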
* marks the source's active call; other numbers are inactive results; ? = inconclusive; · = not tested or not shown. Unless noted, calls follow the shape of the dose curve; as a rule, active = well fitted curve in the direction sought with a large enough effect; inconclusive = small, poorly fitted or top-dose-only effect, or another doubt; inactive = no such curve, though single readings can be large; an effect the other way counts as inactive or inconclusive. Unless noted, % is scaled to controls: 0 for no effect and ±100 for the full control effect.

SMILES	B2AR arrestin	Six1-Eya2 inh	L3MBTL1 inh	CtBP-E1A blk	Eya2 inh
COc1ccc(CNC(=O)CSc2cccc3cccnc23)cc1	-1%	1	·	-3	2%
O=C(O)CCC/C=C\C[C@@H]1[C@@H](/C=C/[C@H](O)C2Cc3ccccc3C2)[C@@H](F)C[C@@H]1O	·	·	·	·	5%
Cc1cccc(-c2[nH]c(C(C)(C)C)nc2-c2ccc3nccnc3c2)n1	·	·	·	·	4%
CCOc1ccc(/C=N/Nc2nc(C)cs2)c(O)c1	-1%	-68*	-5%	?	12%
CCCn1c(SCC(=O)NC2CCCCC2)nnc1-c1ccco1	0%	7	·	-12	1%
CCOC(=O)C1=C(C)N=c2s/c(=C\c3ccc(OCC(=O)O)cc3)c(=O)n2C1c1ccccc1 (stereo unspecified)	0%	-29	0%	-2	1%
CCN(CC)c1ccc(/C=N/N2CCN(Cc3ccccc3)CC2)c(O)c1	-1%	-75*	-3%	?	4%
O=C(CCN1CCN(c2ccccc2)CC1)N/N=C/c1ccccc1O	0%	-70*	-10%	7	-8%
CN=c1scc(-c2ccccc2F)n1/N=C/c1ccc(O)c(O)c1O	0%	-75*	3.5µM*	?	-5%
O=C(O)COc1ccccc1/C=C1\SC(=S)N(NC(=O)c2ccccc2O)C1=O	0%	-73*	13µM*	-81*	34%
CCC(=O)NC(c1cccs1)c1cc(Br)c2cccnc2c1O (stereo unspecified)	-1%	·	20%	·	3%
Cc1cc(NC(=O)CSc2nnc(C)o2)no1	0%	?	·	-86*	-14%
COC1OC(COC(=O)c2ccccc2)C(OC(=O)c2ccccc2)C1OC(=O)c1ccccc1 (stereo unspecified)	0%	1	·	15	-6%
O=C(Nc1nc(-c2ccc(S(=O)(=O)N3CCCCCC3)cc2)cs1)c1cccs1	0%	?	-1%	-70*	2%
C[C@H]1CN([C@@H](C)CO)C(=O)CCCn2nncc2CO[C@H]1CN(C)C(=O)c1ccc2ccn(C)c2c1	·	2	·	-2	·
O=C(Nc1ccccc1)N1CCC(C(=O)N2CCCC(C(F)(F)F)C2)CC1 (stereo unspecified)	0%	-7	·	-3	-9%
COc1ccc(N=C2C(=Nc3ccc(OC)cc3)N(c3ccc(OC)cc3)C(=S)N2C)cc1	0%	-69*	·	-80*	-13%
Cc1ccc(C2(CCNCc3ccc(N(C)C)cc3)CCOC(C(C)C)C2)cc1 (stereo unspecified)	0%	?	?	?	-15%
Cc1ccc2nc(SCC(=O)NCc3ccc(F)cc3)nc(=O)n2c1	-1%	5	-1%	13	7%
CCN(CC)c1ncnc2c1ncn2[C@H]1CN(Cc2ccc(OC)cc2)C[C@@H](CO)O1	·	1	·	-21	·
CCCOc1ccc(N2C(=O)CC(N(CCc3ccc(OC)cc3)C(=O)c3ccccc3)C2=O)cc1 (stereo unspecified)	0%	1	3%	2	-5%
COc1ccc(C(=O)NC2CCc3ccccc32)cc1OC1CCN(C(C)C)CC1 (stereo unspecified)	0%	-1	·	7	5%
CN(C)c1cccc(C(=O)NNC(=O)C23CC4CC(CC(C4)C2)C3)c1	0%	-3	-4%	0	-13%
COc1cccc(/C=N/Nc2snc(SC)c2C#N)c1O	0%	?	-8%	-76*	0%
c1ccc(-c2ccccn2)nc1	-2%	-17	-3%	-18	-4%
COc1ccc(N(CC(=O)Nc2cc(Cl)ccc2OC)S(=O)(=O)c2c(C)[nH]c(=O)[nH]c2=O)cc1	0%	-90*	·	-95*	-1%
CC1(C)CC[C@]2(C(=O)n3ccnc3)CC[C@]3(C)[C@H](C(=O)C=C4[C@@]5(C)C=C(C#N)C(=O)C(C)(C)[C@@H]5CC[C@]43C)[C@@H]2C1	·	-22	·	-21	·
O=C1C(Cl)=C(NC(=O)c2ccccc2)C(=O)C(Cl)=C1NC(=O)c1ccccc1	0%	-73*	·	-11	-5%
